Laboratory results as given in PubChem BioAssay (NCATS).
Results filed as inconclusive are left out. Activity calls are given as the source filed them. Unless noted, calls follow the shape of the dose curve; as a rule, active = well fitted inhibition curve with a large enough effect; inconclusive = small, poorly fitted or top-dose-only effect; inactive = flat fitted curve, though single readings scatter.

What was measured:
[1] = qHTS for Inhibitors of the Functional Ribonucleoprotein Complex (vRNP) of Lassa (LASV) Arenavirus: LASV Primary Screen - GLuc reporter signal (AID 1347082; calls by dose curve; tested in HEK293 reporter line; also: nearly all actives have a fitted effect of over 60% in size)
[2] = qHTS for Inhibitors of the Functional Ribonucleoprotein Complex (vRNP) of Lassa (LASV) Arenavirus: Viability assay - alamar blue signal for LASV Primary Screen (AID 1347083; calls by dose curve; tested in HEK293 reporter line; also: nearly all actives have a fitted effect of over 80% in size)
[3] = qHTS for Inhibitors of the Functional Ribonucleoprotein Complex (vRNP) of Lymphocytic Choriomeningitis Arenaviruses (LCMV): Viability assay - alamar blue signal for LCMV Primary Screen (AID 1347085; calls by dose curve; tested in HEK293 reporter line; also: nearly all actives have a fitted effect of over 80% in size)
[4] = biological target: Nucleoprotein (Lymphocytic choriomeningitis virus (strain Armstrong)) (UniProt P09992); assay: qHTS for Inhibitors of the Functional Ribonucleoprotein Complex (vRNP) of Lymphocytic Choriomeningitis Arenaviruses (LCMV): LCMV Primary Screen - GLuc reporter signal (AID 1347086; calls by dose curve; also: nearly all actives have a fitted effect of over 70% in size)
CRL-7250 = normal cell line; assay: qHTS assay to identify novel small-molecules to repurpose for Merkel cell carcinoma treatment (AID 1296009); conditions: MCC and control cell lines, CellTiter-Glo viability, 72 h; series mostly up to 92 µM; also: nearly all actives have a fitted effect of over 60% in size
Outline: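 Luminescence from CellTiter-Glo, read 10 min after addition at room temperature, reported viability following a 72 hr, 37 degree celsius treatment with NPC or MIPE compounds in titration; values normalized to plate controls.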

Measured: Potency

Sequence of Nucleoprotein (Lymphocytic choriomeningitis virus (strain Armstrong)) (P09992 whole entry, looked up): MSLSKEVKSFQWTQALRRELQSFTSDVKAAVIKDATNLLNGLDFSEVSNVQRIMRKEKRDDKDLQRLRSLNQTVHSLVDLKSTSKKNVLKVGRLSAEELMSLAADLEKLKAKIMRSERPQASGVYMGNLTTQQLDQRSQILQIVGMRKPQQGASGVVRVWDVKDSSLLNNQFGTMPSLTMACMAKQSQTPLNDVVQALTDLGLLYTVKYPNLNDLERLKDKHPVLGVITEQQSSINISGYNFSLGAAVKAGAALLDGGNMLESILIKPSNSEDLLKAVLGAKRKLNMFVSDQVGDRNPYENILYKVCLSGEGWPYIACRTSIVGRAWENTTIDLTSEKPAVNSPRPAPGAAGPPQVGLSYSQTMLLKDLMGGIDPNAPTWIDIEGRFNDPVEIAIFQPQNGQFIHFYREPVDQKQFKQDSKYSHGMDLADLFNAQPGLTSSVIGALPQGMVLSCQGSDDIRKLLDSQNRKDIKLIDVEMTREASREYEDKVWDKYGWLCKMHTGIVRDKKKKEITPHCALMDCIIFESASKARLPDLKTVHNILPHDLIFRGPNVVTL

C=CC[N+]1([C@H]2C[C@H]3[C@@H]4CC[C@H]5C[C@H](O)[C@@H](N6CCOCC6)C[C@]5(C)[C@@H]4CC[C@]3(C)[C@H]2OC(C)=O)CCCC1
inactive: all assays above

COc1c(O)cc2c(c1O)[C@@H]1O[C@H](CO)[C@@H](O)[C@H](O)[C@H]1OC2=O
inactive: all assays above

O=C(C[C@@H]1CC=CCCC(=O)O[C@H](c2ccccc2)CNC1=O)NCc1ccc(Cl)cc1
inactive: all assays above

CN(C1CCc2c(c3ccccc3n2CC(=O)O)C1)S(=O)(=O)c1ccc(F)cc1 (stereo unspecified)
inactive: all assays above

COc1cc(/C=C/C(=O)OC2CC3CCC2(C)C3(C)C)ccc1O (stereo unspecified)
inactive: all assays above

CC(=O)N[C@@H]1[C@H](O[C@@H]2c3ccc(c(Cl)c3)Oc3cc4cc(c3O[C@H]3O[C@H](CO)[C@@H](O)[C@H](O)[C@H]3NC(=O)CCCCCCCC(C)C)Oc3ccc(cc3Cl)C[C@H]3NC(=O)[C@H](N)c5ccc(O)c(c5)Oc5cc(O)cc(c5)[C@H](NC3=O)C(=O)N[C@H]4C(=O)N[C@H]3C(=O)N[C@@H]2C(=O)N[C@@H](C(=O)O)c2cc(O)cc(O[C@H]4O[C@H](CO)[C@@H](O)[C@H](O)[C@H]4O)c2-c2cc3ccc2O)O[C@H](CO)[C@@H](O)[C@@H]1O
inactive: all assays above

NC(=O)NN=Cc1ccc([N+](=O)[O-])o1
inactive: all assays above

CCOC(=O)N1CCN([N+]([O-])=NOc2cc(ON=[N+]([O-])N3CCN(C(=O)OCC)CC3)c([N+](=O)[O-])cc2[N+](=O)[O-])CC1
inactive: all assays above

CC(=O)OCC(Cc1ccccc1)NC(=O)C(Cc1ccccc1)NC(=O)c1ccccc1 (stereo unspecified)
inactive: CRL-7250

COC(=O)N[C@H](C(=O)N1CCC[C@@H]1c1ncc(-c2ccc(-c3ccc(-c4cnc([C@@H]5CCCN5C(=O)[C@@H](NC(=O)OC)C(C)C)[nH]4)cc3)cc2)[nH]1)C(C)C
not listed: [4]
inactive: all other assays above

CN(C)CCOc1ccc(-c2nc(-c3ccc4c(c3)CCC4=NO)c(-c3ccncc3)[nH]2)cc1
inactive: all assays above

CNC[C@@H](O)[C@@H](O)[C@H](O)[C@H](O)CO
inactive: all assays above

C[C@@H]1O[C@@H](O[C@H]2[C@H](OC(=O)[C@]34CCC(C)(C)C[C@H]3C3=CCC5[C@@]6(C)C[C@H](O)[C@H](O[C@@H]7O[C@H](C(=O)O)[C@@H](O)[C@H](O)[C@H]7O)[C@@](C)(CO)C6[C@H](O)C[C@@]5(C)[C@]3(C)C[C@H]4O)O[C@@H](CO)[C@@H]2O)[C@H](O)[C@H](O)[C@H]1O[C@@H]1OC[C@@H](O)[C@H](O[C@H]2OC[C@](O)(CO)[C@H]2O)[C@H]1O (stereo partly specified)
inactive: CRL-7250 inactive [at 9.27 µM]

CC1(C)S[C@H]2[C@H](NC(=O)[C@@H](N)c3ccc(O)cc3)C(=O)N2[C@@H]1C(=O)O
inactive: all assays above

CC(C)(O)[C@H]1CC[C@@](C)([C@H]2[C@@H](O)C[C@@]3(C)[C@@H]4C[C@H](O[C@@H]5O[C@H](CO)[C@@H](O)[C@H](O)[C@@H]5O)[C@H]5C(C)(C)[C@@H](O[C@@H]6OC[C@@H](O)[C@H](O)[C@@H]6O)CC[C@@]56C[C@@]46CC[C@]23C)O1
inactive: all assays above

NC1CCC(Nc2nc(Nc3ccc(C(=O)N4CCCCC4)cc3)c3ncn(-c4cccc(F)c4)c3n2)CC1 (stereo unspecified)
inactive: all assays above

CC1C(=O)OC2C(O)C34C5CC(C(C)(C)C)C36C(OC(=O)C6O)OC4(C(=O)O5)C12O (stereo unspecified)
inactive: all assays above

COc1ccc2c(c1)O[C@H](O[C@@H]1O[C@H](CO)[C@@H](O)[C@H](O)[C@H]1O)C(=O)N2
inactive: CRL-7250

CCOC(=O)O[C@]1(C(=O)OCCl)CC[C@@H]2[C@H]3CCC4=CC(=O)C=C[C@]4(C)[C@@H]3[C@@H](O)C[C@@]21C
inactive: all assays above

O=C(NCc1ccccc1)[C@H](Cc1ccccc1)NC(=O)[C@@H]1O[C@@H]1C(=O)NCCc1ccc(O)cc1
not listed: [4]
inactive: all other assays above

Clc1cccc(-n2nnnc2NCc2ccccc2Oc2ccccn2)c1Cl
inactive: all assays above

CON=C(C(=O)N[C@@H]1C(=O)N2C(C(=O)OCOC(=O)C(C)(C)C)=C(C=Cc3scnc3C)CS[C@H]12)c1csc(N)n1
inactive: all assays above

CN(C)c1nc(Cc2ccc(NC(=O)c3ccc(C(F)(F)F)cc3)cc2)nc(N(C)C)c1CC(=O)O
inactive: all assays above
